The text below walks through data of PubChem BioAssay (NCI).

Structures are written as SMILES. This is part of a sample that, as a whole, favours compounds with a hit. Of some 83,000 tested, about 20% had one in any assay.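 Single-concentration screen, 48 h exposure, 96-well plates. Endpoint: percent growth. Below 10 = active.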 Calls of active or inactive are those of the source.

The test system of the experiment is T-47D breast. The experiment is described as follows: NCI-60 one-dose screen, 48 h (100 = growth as untreated, 0 = no growth, -100 = all killed). To be noted: 10 µM unless noted. Here is the method:
Growth inhibition of the T-47D human tumor cell line is measured as a screen for anti-cancer activity. Cells are grown in 96 well plates and exposed to the test compound for 48 hours. Compounds are tested at a single concentration, which is 10^-5 M for most compounds. The reported endpoint is percent growth (GI% or GIPRCNT), where numbers from 0 - 100% represent growth inhibition, and numbers from -100% - 0 represent cell death. For example, a value of 40 represents 60% growth inhibition. A value of 0 means no net growth occurred over the course of the experiment. A value of -40 indicates 40% of cells at the beginning of the experiment died by the end of the experiment. A value of -100 means all cells are dead at the end of the experiment.
NCI-60 Human Tumor Cell Lines Screen was performed using the standard one-dose NCI protocol, which is described in more detail at https://dtp.cancer.gov/discovery_development/nci-60/default.htm.
Compounds with GIPRCNT values below 10 were considered active. Activity score was based on GIPRCNT using the following formula: […]
Score is 0 for GIPRCNT values of 100 or above, 50 for GIPRCNT values of 0, and 100 for GIPRCNT values of -100.
With `C=CC(=O)N1CCN(c2cccc(Oc3nccc(Nc4nnc(-c5ccc(Br)cc5)s4)n3)c2)CC1`, the growth was 63.6% (inactive).
As for `COC1=CC(c2ccc[nH]2)=N/C1=C\c1[nH]c(C)c(CC(=O)OCc2ccccc2)c1CCC(=O)OCc1ccccc1`, the growth was -3.22% (active).
Then `CCOC(=O)C(=O)C(C(=O)OCC)c1ccccc1` (stereo not given), with 100% (inactive).
As for `COc1ccc(C(=O)/C=C/c2c(C(F)(F)F)nc3ccccn23)cc1OC`, the growth is -10.7% (active).
In the case of `C=C(C)[C@@H]1CCC[C@]2(COS(=O)(=O)c3ccc(C)cc3)CC[C@]3(C)[C@@H](CC[C@@H]4[C@@]5(C)CCCNC(C)(C)[C@@H]5CC[C@]43C)[C@@H]12`, the growth is 59.6% (inactive).
Then `COc1ccc(Nc2nc(-c3cc(O)c(C)c(C)c3O)cs2)cc1`, with 39.5% (inactive); and `CCCCCOC(=O)c1c(C)[nH]c(/C=C2\N=C(c3ccc[nH]3)C=C2OC)c1C`, with -42.5% (active); and `CCCC/C=C/[C@@H]1C[C@H]1CCO`, with 95.9% (inactive).
As to `O=C1/C(=C\c2ccc3nccnc3c2)SC(=S)N1CCc1ccc(O)cc1`, the growth was 50.4% (inactive).
Under `O=S(=O)(Nc1cc(F)cc(Cl)c1)c1ccc(-c2cnc(C3CC3)o2)cc1` stands 31.7% (inactive); under `CCSc1oc(-c2ccccc2)nc1[P+](c1ccccc1)(c1ccccc1)c1ccccc1`, 1.87% (active).
Take `Cn1cc(-c2csc(-c3cn(C(=O)OC(C)(C)C)c4ccc(Br)cc34)n2)c2ccnc(Cl)c21`: the growth is 66.8% (inactive).
Under `CC(=O)O[C@@H]1C[C@]2(C(C)C)O[C@@]1(C)[C@@H]1CCC(C)=C1[C@@H]2OC(=O)/C=C/c1ccccc1` stands 76.8% (inactive); under `CC(=O)Oc1ccc(N2C(=O)C(Cl)=C(Nc3cccc(C(F)(F)F)c3)C2=O)cc1`, 86.6% (inactive).
As to `COc1ccc(/C=C(\C#N)n2nnc3ccc(Cl)cc32)cc1`, the growth was 51.1% (inactive).
Under `CN(C)CCNC(=O)c1ccc(-c2nc3ccc4[nH]ncc4c3c3c2C2CCC3C2)cc1` (stereo not given) stands 43.6% (inactive); under `CCn1cc(C(=O)NNC(=S)Nc2ccc(C)cc2)c(=O)c2ccc(C)nc21`, 88.1% (inactive); under `CCCCCCCCCCC(CN(CC)CC)C(O)c1ccccc1` (stereo not given), 3.27% (active).
Then `N#C/C(=C\c1c(-c2ccccc2)[nH]c2ccccc12)C(N)=O`, with 83.7% (inactive); and `CCc1ccc(CCCC(=O)O)cc1`, with 98.8% (inactive).
Consider `CNC(=O)c1ccccc1Oc1nc(Nc2cc(OC)c(OC)c(OC)c2)ncc1Br`, for which the growth is 62.2% (inactive).
Take `CC(C)=CC(=O)OCC(=O)O[C@@H]1C[C@]2(C(C)C)O[C@@]1(C)[C@@H]1CC[C@@H](C)[C@H]1[C@@H]2OC(=O)/C=C/c1ccccc1`: the growth was 65.1% (inactive).
On to `Cc1ccc(Nc2cc(N)nc(N)n2)cc1Cl`, for which the growth is 76.6% (inactive).
For the compound `O=C(CN1C(=O)S/C(=C\C(Cl)=C\c2ccccc2)C1=O)NCCc1ccc(O)cc1`, the growth is 11.4% (inactive).
Under `O=C(CN1C(=O)NC2NC(=O)NC21)N/N=C/c1ccccc1[N+](=O)[O-]` (stereo not given) stands 104% (inactive); under `CCOC(=O)c1cc(C(=O)c2cc(OC)c(OC)c(OC)c2)n2ncccc12`, 58.5% (inactive).
In the case of `COc1ccc2c(c1)c(-c1nc(-c3c[nH]c4ccncc34)cs1)cn2C`, the growth is -49.6% (active).
Consider `CC1OC(n2c3ccccc3c3c4c(c5c6ccccc6[nH]c5c32)C(=O)N(CCN2CCCC2)C4=O)CC(O)C1O` (stereo not given), for which the growth is 51.9% (inactive).
Under `Cc1c(-c2ccc(O)cc2)n(Cc2ccc(OCCN3CCCCCC3)cc2)c2ccc(O)cc12` stands 58.4% (inactive); under `Cc1ccc(C)n1-c1ccccc1-n1c(C)ccc1C`, 91.2% (inactive); under `O=C(NNC(=O)c1ccc(NC(=O)c2ccccn2)cc1)Nc1ccc([N+](=O)[O-])cc1`, 99.2% (inactive).
As for `COc1cccc(/C=C2\COc3ccc(O)c(O)c3C2=O)c1`, the growth was -0.573% (active).
Take `COc1ccc(-c2ccc(-c3ccc(C(=N)N)cc3)s2)cc1Cl`: the growth is 42.6% (inactive).
Take `O=C1Nc2ccccc2/C1=C/c1cccn1CCCCn1c2ccccc2c(=O)c2ccccc21`: the growth is 5.03% (active).
Regarding `NNc1nc(-c2cccnc2)nc2c1sc(=S)n2-c1ccccc1`, the growth is 62.9% (inactive).
As to `CSc1nnc(-c2cc3c([nH]c4ccccc43)c(-c3cccc(O)c3)n2)n1-c1ccccc1`, the growth is 44.9% (inactive).
As to `O=S(=O)(c1ccccc1)n1cc2c(c1)-c1nc(Nc3ncccn3)sc1CC2`, the growth is 53% (inactive).
`Clc1ccc2c(NC3CCC(N4CCOCC4)CC3)ccnc2c1` (stereo not given): the growth is 58% (inactive).
Under `Cc1[nH]c(=O)[nH]c(=O)c1Br` stands 108% (inactive).
Turning to `CCCc1c(OC(=O)c2ccccc2)nc2[nH]c(=O)sc2c1C`, the growth was 89.7% (inactive).
